A selection: hits, their analogues and other compounds. The true share with any hit is near 1.6%.
F-actin modifier = alters cytoskeleton assembly in HUVEC cells | AID 836 | HUVEC TNFa F-actin phalloidin imaging, high content | 91,000 compounds, 0.18% hits | inhibition, % at 2 µM;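 active = inhibition above the batch mean plus 3 SD and confirmed as a hit by visual image inspection, cut at about 30% in these data, passing the limit was not always enough; inconclusive = above the inhibition threshold but rejected on visual inspection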
TNFa cytotox = toxic to HUVEC cells under TNF alpha stimulation; HUVEC TNFalpha-stimulated, Hoechst cell count, imaging; cell count reduction, % at 2 µM; 93,000 compounds, 0.17% hits;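 active = cell count reduction exceeding the screen mean by over 5 SD, scaled to untreated wells per plate, cut at about 78% in these data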;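 also: cells counted after 24 h of TNF alpha exposure following the 1 h pretreatment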
VCAM1 TNFa inh = reduces TNF alpha induced VCAM1 expression in HUVEC; inhibition, % at 2 µM; 95,000 compounds, 0.48% hits; HUVEC TNFa-induced VCAM-1 immunofluorescence, high-content imaging;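 active = inhibition above the batch mean plus 3 SD, with images confirmed as a hit by eye, cut at about 37% in these data; inconclusive = inhibition above that limit but hit not confirmed in images; inactive = inhibition not above that limit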;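 also: 0% = TNF-stimulated DMSO wells and 100% = unstimulated control wells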
S1P2 ag = agonists of human S1P2 receptor | S1P2-expressing cell line, agonist reporter read-out | 97,000 compounds, 0.46% hits | activation, % at 4.5 µM | AID 729 | O95136; in the data active = activation above about 16%;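 also: 0% = vehicle low control and 100% = maximal reference agonist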
Target sequence (O95136 whole entry, looked up): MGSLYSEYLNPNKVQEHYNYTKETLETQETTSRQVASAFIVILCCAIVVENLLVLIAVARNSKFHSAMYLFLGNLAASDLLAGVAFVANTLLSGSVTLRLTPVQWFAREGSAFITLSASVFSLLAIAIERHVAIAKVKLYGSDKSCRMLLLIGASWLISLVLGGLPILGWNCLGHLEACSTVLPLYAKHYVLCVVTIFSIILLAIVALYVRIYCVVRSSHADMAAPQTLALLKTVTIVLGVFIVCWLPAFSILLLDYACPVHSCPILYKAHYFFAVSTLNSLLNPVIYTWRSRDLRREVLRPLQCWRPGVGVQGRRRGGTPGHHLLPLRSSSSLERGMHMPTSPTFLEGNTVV
E-sel TNF inh = TNF alpha driven E-selectin expression inhibition; HUVEC TNFa-induced E-selectin immunofluorescence, high content; inhibition, % at 2 µM; 120,000 compounds, 0.71% hits; AID 1246;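 active = inhibition above the batch mean plus 3 SD, and confirmed as a hit on visual image review, cut at about 43% in these data; inconclusive = passes the inhibition cutoff but fails visual image review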;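 also: 0% = TNF-stimulated DMSO wells and 100% = unstimulated control wells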
S1P2 antag = antagonists of human S1P2 receptor; cell-based S1P2 antagonist assay, inhibition at 5 uM; inhibition, % at 5 µM; 97,000 compounds, 0.21% hits; AID 736; in the data active = inhibition above about 45%;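 also: CRE beta-lactamase reporter cells expressing human S1P2 stimulated with S1P; 0% = agonist at EC80 alone and 100% = agonist plus reference antagonist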
* marks the source's active call; other numbers are inactive results; ? = inconclusive; nt = no result given.

SMILES	F-actin modifier	TNFa cytotox	VCAM1 TNFa inh	S1P2 ag	E-sel TNF inh	S1P2 antag
CN1CCN(S(=O)(=O)c2cccc(S(=O)(=O)c3ccc(Cl)cc3)c2)CC1	13	-17	8	-2	-2	6
CCOC(=O)C1CCN(Cc2ccccc2C)CC1	30*	-40	-11	-1	8	5
O=[N+]([O-])/C=C/c1c(OCc2ccccc2)ccc2ccccc12	nt	-1	56*	0	8	30
Cc1cccn2c(=O)c3cc(C(=O)NCCc4ccccc4)c(=N)n(CCCn4ccnc4)c3nc12	-3	nt	-6	64*	59	-98
COc1cc(-c2nnc(COc3ccc4ccccc4c3)o2)cc(OC)c1OC	5	-24	-1	0	100*	-6
O=C(CSc1ncn(-c2ccccc2)n1)Nc1ccc2c(c1)OCCO2	nt	nt	nt	nt	72*	nt
COc1ccc(N2CCn3c2nc2c3c(=O)n(CCc3ccccc3)c(=O)n2C)c(OC)c1	40	-31	6	-12	3	5
CC(C)n1c(SCC(=O)Nc2nc3ccccc3s2)nc2c1c(=O)n(C)c(=O)n2C	2	0	-3	19*	-4	-38
CCOc1ccc(N(C(C)C(=O)Nc2ccc(OC)cc2)S(C)(=O)=O)cc1 (stereo unspecified)	0	-5	-18	-8	-4	16
Cc1ccc(OCC(=O)N2CCN(C(=O)Cc3ccccc3)CC2)cc1	71*	7	-11	-3	5	18
CCOC(=O)/C(C#N)=C1/C=Cc2ccccc2N1CC	nt	nt	nt	nt	53*	nt
Cc1ccc(NC2OC(C(O)CO)C(O)C2O)cc1[N+](=O)[O-] (stereo unspecified)	nt	27	-12	-4	64*	18
COc1cccc(N2CC(C(=O)Nc3nnc(SCc4ccccn4)s3)CC2=O)c1 (stereo unspecified)	nt	nt	nt	nt	-23	nt
O=S(=O)(NC1c2cccc3cccc(c23)C1N1CCNCC1)c1ccc(Cl)cc1 (stereo unspecified)	nt	nt	nt	nt	-11	nt
O=C(C#Cc1ccccc1)c1cccc([N+](=O)[O-])c1	4	-4	-1	-12	18	67*
CCOC(=O)Cc1nnc(NC(=O)COc2ccc(C)cc2)s1	30	-3	3	-5	-19	14
COc1ccccc1C1/C(=C(/O)c2ccc(C)cc2)C(=O)C(=O)N1CCN1CCOCC1 (stereo unspecified)	nt	nt	nt	nt	70*	nt
CCOC(=O)c1c(NC(C)=O)sc2c(O)cccc12	nt	nt	nt	nt	56*	nt
CCOC(=O)c1c(C)n(C)c2ccc(OCC(O)CN(CC)CC)cc12 (stereo unspecified)	-3	-24	13	-5	nt	11
Cn1c(=O)[nH]c(=O)c2c1nc(Br)n2CCSc1nnnn1-c1ccccc1	nt	nt	nt	-2	-21	-6
Fc1ccc(-n2nnnc2-c2cnc(-c3cccs3)nc2C(F)(F)F)cc1	2	-17	18	-11	-16	76*
O=C(c1cnccn1)N1CCN(c2ccccc2)CC1	-14	4	-2	2	59*	-10
CCN(CC)S(=O)(=O)c1ccc2[nH]c(=O)cc(C(=O)Nc3ccc(C)c(S(=O)(=O)N(CC)CC)c3)c2c1	nt	nt	nt	nt	15	nt
CC(=O)Oc1ccc(-c2cccc(C(=O)O)c2)cc1	3	-13	3	-6	0	-4
Cc1ccc(CCNC(=O)C2CCCN(S(=O)(=O)c3c(C)noc3C)C2)cc1 (stereo unspecified)	-11	9	19	-4	nt	-5
SMILES	F-actin modifier	TNFa cytotox	VCAM1 TNFa inh	S1P2 ag	E-sel TNF inh	S1P2 antag
CCCOc1ccc(/C(O)=C2/C(=O)C(=O)N(CCCn3ccnc3)C2c2ccco2)cc1 (stereo unspecified)	-11	-12	11	-5	100*	-9
c1ccc(-n2c(Sc3cnccn3)nnc2-c2cccs2)cc1	-12	9	-3	0	63*	-5
O=C(O)C(=O)/C(=C\c1ccccc1)c1ccc2ccccc2n1	6	-9	2	-2	91*	12
COc1ccc(/C=N/NC(=O)COc2ccccc2-c2ccccc2)cc1	-39	59	2	-5	-15	11
Cc1ccc(N(CC(=O)NCc2ccco2)C(=O)CCC(=O)Nc2ccccn2)cc1C	-13	-22	4	-4	5	-6
CCc1nc(NCCCCCO)c2nnn(Cc3ccccc3F)c2n1	4	-16	10	0	11	-37
COc1ccc(C(c2c[nH]c3ccccc23)c2c[nH]c3ccccc23)cc1O	5	-19	12	89*	nt	5
Cc1c(Nc2cc(Cl)c3nonc3c2[N+](=O)[O-])c(=O)n(-c2ccccc2)n1C	nt	nt	nt	nt	100*	nt
COCCn1c(=N)c(C(=O)NCCc2ccccc2)cc2c(=O)n3cccc(C)c3nc21	11	-22	-2	0	0	-9
CCN(CC)c1ccc2c(c1)OC(N)=C(C#N)C2c1cccnc1 (stereo unspecified)	-51	51	39*	1	nt	-10
COc1ccc(/C(O)=C2/C(=O)C(=O)N(Cc3cccnc3)C2c2ccncc2)cc1F (stereo unspecified)	-11	37	4	-7	70*	13
Cc1nn(C)cc1/C=N/NC(=O)C1(O)c2ccccc2-c2ccccc21	nt	nt	nt	nt	-25	nt
COc1cccc(N2CCN(c3ncnc4c3[nH]c3ccccc34)CC2C)c1 (stereo unspecified)	nt	nt	nt	nt	-13	nt
CCSc1nnc(NC(=O)[C@@H](NC(=O)c2cc(OC)cc(OC)c2)C(C)C)s1	nt	nt	nt	nt	-30	nt
O=S(=O)(Nc1ccccn1)c1ccc(Cl)c2ccccc12	nt	nt	nt	nt	82*	nt
CNC(=S)NCCc1cc2c(OC)ccc(OC)c2[nH]c1=O	nt	nt	nt	nt	-35	nt
CC(=O)Cn1c(N2CCC(Cc3ccccc3)CC2)nc2c1c(=O)[nH]c(=O)n2C	31*	17	3	-6	nt	36
COC(=O)C1=CN(CC2CCCO2)C=C(C(=O)OC)C1c1ccccc1C(F)(F)F (stereo unspecified)	18	-5	-9	11	-24	2
CCCn1c2ccccc2c2nnc(SC(CC)C(=O)Nc3cc(C)on3)nc21 (stereo unspecified)	-1	1	11	30*	24	-38
CCN(CC)c1ccc2cc(-c3nnc(-c4ccc(Br)cc4)o3)c(=O)oc2c1	20	-20	2	-9	6	1
O=C1N(c2ccccc2)C2CS(=O)(=O)CC2N1c1ccc(Br)cc1 (stereo unspecified)	0	5	4	0	100*	-4
CC(C)(C)c1ccc(C(=O)NNC(=O)c2cccc(Br)c2)cc1	18	-26	-13	23*	11	21
Cc1ccc(OCC(=O)N(C)Cc2ccccc2)c([N+](=O)[O-])n1	nt	nt	nt	nt	-26	nt
Cc1ccc(/C=C/C(=O)O)cc1S(=O)(=O)NCCO	27	-17	7	-3	54*	13
CCc1ccc(OCC(=O)Nc2ccc3c(c2)COC3=O)cc1	16	-13	-4	-5	-6	10
COc1ccc(-n2nc(C(=O)c3cccs3)cc(-c3nc4ccccc4[nH]3)c2=N)cc1	3	-15	3	22*	-46	-45
CCOC(=O)N1CCN(C(=O)COC(=O)c2cc(Cl)c(O)c(Cl)c2)CC1	nt	nt	nt	nt	-11	nt
Nc1nc2nc(-c3ccc(Cl)cc3)cc(C(F)(F)F)n2n1	1	1	10	-5	-4	-5
